# Laboratory results from PubChem BioAssay (Tox21).
# Inconclusive results are not listed. Calls of active or inactive are those of the source. Calls follow the shape of the dose curve; as a rule, active = well fitted curve in the direction sought with a large enough effect in the repeat runs; inconclusive = weak or mixed curves; inactive = no such curve, though single readings can be large; an effect the other way counts as inactive or inconclusive.
# Test: qHTS RealTime-Glo MT Cell Viability Assay in HEK293 cells - 32 hour (AID 1224868); also: top concentration of the series differs between compounds
# Settings: RealTime-Glo luminescence; series mostly up to 76.8 µM; activity change, negative = cytotoxic: at the top concentration
# Procedure, shortened: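 Luminescence generated by NanoLuc from substrate produced by living HEK293 cells served as the viability signal. Each value reflects the reading at its stated time point during continuous 40 h compound exposure at 37 C.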
# % is scaled to controls: 0 for no effect and ±100 for the full control effect.
# Also: nearly all actives have a fitted effect of over 50% in size.
row,SMILES,"activity change, negative = cytotoxic"
1,O=C(O)C[C@H](NC(=O)OCc1ccccc1)C(=O)O,0.135% (inactive)
2,CCCCCCCCCI,0.732% (inactive)
3,O=C1C(=O)c2ccccc2C(O)=C1C1CCC(c2ccc(Cl)cc2)CC1 (centres undefined),-21.3% [at 35.3 µM] (inactive)
4,C[C@@H](O)[C@H]1C(=O)N2C(C(=O)O)=C([C@H]3CCCO3)S[C@H]12,6.87% [at 35.3 µM] (inactive)
5,CN(C)CCN1C(=O)c2ccccc2N(C)c2ccccc21,-4.37% [at 35.3 µM] (inactive)
6,Cc1cscn1,17.3% (inactive)
7,O=C(/C=C/c1ccccc1)OCCc1ccccc1,-3.25% (inactive)
8,CC1(C)[C@H](C(=O)O)N2C(=O)C[C@H]2S1(=O)=O,1.54% [at 35.3 µM] (inactive)
9,CC=C(Cl)Cl,13% (inactive)
10,NCCNCCO,21.3% (inactive)
11,N#CCc1ccc(Cl)cc1Cl,-9.68% (inactive)
12,CCCCC(CC)CN (centres undefined),6.39% (inactive)
13,CC(CN(C)C)C(C)(O)Cc1ccc(Cl)cc1 (centres undefined),-1.08% [at 35.3 µM] (inactive)
14,C[C@@]12CCC[C@H]1[C@@H]1CC[C@H]3C[C@@H](O)CC[C@]3(C)[C@H]1CC2,1.42% [at 35.3 µM] (inactive)
15,C[C@]1(Cn2ccnn2)[C@H](C(=O)O)N2C(=O)C[C@H]2S1(=O)=O,1.35% [at 35.3 µM] (inactive)
16,Cc1ccccc1N=C(N)Nc1ccccc1C,-20.4% (inactive)
17,O=C(O)c1ccc(OCCCOc2ccc(C(=O)O)cc2)cc1,3.17% [at 35.3 µM] (inactive)
18,CC1(C)S[C@@H]2[C@H](NC(=O)C(c3ccccc3)S(=O)(=O)O)C(=O)N2[C@H]1C(=O)O (some centres undefined),1.37% [at 35.3 µM] (inactive)
19,CO[C@]1(NC(=O)CSC(F)F)C(=O)N2C(C(=O)O)=C(CSc3nnnn3CCO)CO[C@H]21,17.3% [at 35.3 µM] (inactive)
20,CCCCN(CCN(CCCC)C(=O)N1CCOCC1)C(=O)N1CCOCC1,-14.4% [at 35.3 µM] (inactive)
21,O=C1CCCCCCCCCCOCCCCO1,-16.8% (inactive)
22,C=C(C)C(=O)OCCOCCOC(=O)C(=C)C,6.07% (inactive)
23,CCCCCC[C@@H](O)C/C=C\CCCCCCCC(=O)OCC(O)CO (some centres undefined),12.5% (inactive)
24,Cc1c(C)c2c(c(C)c1OC(=O)CCC(=O)OCCO)CC[C@@](C)(CCC[C@H](C)CCC[C@H](C)CCCC(C)C)O2,-16.9% [at 35.3 µM] (inactive)
25,O=C(Cn1ccnc1[N+](=O)[O-])NCCO,7.17% [at 35.3 µM] (inactive)
26,Cc1ccccc1S,-11.1% [at 35.3 µM] (inactive)
27,C=C1CCC2CC1C2(C)C (centres undefined),3.05% (inactive)
28,CCCCCCC(C)(C)C(=O)O,3.26% (inactive)
29,Cc1ccc(C(C)(C)O)cc1,-4.75% (inactive)
30,CCCCCCCC/C=C\CCCCCCCCO,14.4% (inactive)

# Test: A CellTox Green Cytotoxicity Assay to monitor cytotoxicity in HEK293 cells - 0 hour (AID 1224869)
# Settings: CellTox Green fluorescence; series mostly up to 76.8 µM; cytotoxicity: at the top concentration
# Procedure, shortened: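 Read-out: fluorescence of a cell-impermeant cyanine dye staining DNA of dead cells, proportional to cytotoxicity. HEK293, 600 cells/well with reagent, compound (23 nL DMSO) added after 5 h; reads at 0, 8, 16, 24, 32, 40 h.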
row,SMILES,cytotoxicity
1,O=C(O)C[C@H](NC(=O)OCc1ccccc1)C(=O)O,-1.35% (inactive)
2,CCCCCCCCCI,-0.979% (inactive)
3,O=C=Nc1ccc(Cl)c(Cl)c1,2.55% (inactive)
4,O=C1C(=O)c2ccccc2C(O)=C1C1CCC(c2ccc(Cl)cc2)CC1 (centres undefined),11.6% [at 35.3 µM] (inactive)
5,C[C@@H](O)[C@H]1C(=O)N2C(C(=O)O)=C([C@H]3CCCO3)S[C@H]12,0.134% [at 35.3 µM] (inactive)
6,c1ccc(C[n+]2cccc3ccccc32)cc1,1.81% (inactive)
7,CN(C)CCN1C(=O)c2ccccc2N(C)c2ccccc21,0.561% [at 35.3 µM] (inactive)
8,CC(C)C=O,-0.543% (inactive)
9,CCC1(CO)COCOC1,-10.2% (inactive)
10,Cc1cscn1,1.63% (inactive)
11,C[C@H]1C[C@H](O)c2ccsc2S1(=O)=O,-1.42% [at 35.3 µM] (inactive)
12,O=C(/C=C/c1ccccc1)OCCc1ccccc1,0.559% (inactive)
13,CC1(C)[C@H](C(=O)O)N2C(=O)C[C@H]2S1(=O)=O,0.9% [at 35.3 µM] (inactive)
14,CC=C(Cl)Cl,-0.78% (inactive)
15,NCCNCCO,-4.92% (inactive)
16,N#CCc1ccc(Cl)cc1Cl,0.49% (inactive)
17,CCCCC(CC)CN (centres undefined),0.952% (inactive)
18,CC(CN(C)C)C(C)(O)Cc1ccc(Cl)cc1 (centres undefined),-1.11% [at 35.3 µM] (inactive)
19,C[C@@]12CCC[C@H]1[C@@H]1CC[C@H]3C[C@@H](O)CC[C@]3(C)[C@H]1CC2,-7.77% [at 35.3 µM] (inactive)
20,C[C@]1(Cn2ccnn2)[C@H](C(=O)O)N2C(=O)C[C@H]2S1(=O)=O,-0.477% [at 35.3 µM] (inactive)

row,SMILES,cytotoxicity
1,Cc1ccccc1N=C(N)Nc1ccccc1C,-3.05% (inactive)
2,O=C(O)c1ccc(OCCCOc2ccc(C(=O)O)cc2)cc1,2.55% [at 35.3 µM] (inactive)
3,CC1(C)S[C@@H]2[C@H](NC(=O)C(c3ccccc3)S(=O)(=O)O)C(=O)N2[C@H]1C(=O)O (some centres undefined),-0.327% [at 35.3 µM] (inactive)
4,NC(=O)c1ccncc1,-5.43% (inactive)
5,CO[C@]1(NC(=O)CSC(F)F)C(=O)N2C(C(=O)O)=C(CSc3nnnn3CCO)CO[C@H]21,-1.39% [at 35.3 µM] (inactive)
6,CCCCN(CCN(CCCC)C(=O)N1CCOCC1)C(=O)N1CCOCC1,0.927% [at 35.3 µM] (inactive)
7,O=C1CCCCCCCCCCOCCCCO1,-0.312% (inactive)
8,C=C(C)C(=O)OCCOCCOC(=O)C(=C)C,-2.41% (inactive)
9,COC(=O)C1=C(C)NC(C)=C(C(=O)O[C@@H]2CCCN(Cc3ccccc3)C2)[C@@H]1c1cccc([N+](=O)[O-])c1,-2.12% [at 35.3 µM] (inactive)
10,CCCCCC[C@@H](O)C/C=C\CCCCCCCC(=O)OCC(O)CO (some centres undefined),-4.48% (inactive)
11,Cc1c(C)c2c(c(C)c1OC(=O)CCC(=O)OCCO)CC[C@@](C)(CCC[C@H](C)CCC[C@H](C)CCCC(C)C)O2,-10.4% [at 35.3 µM] (inactive)
12,O=C(Cn1ccnc1[N+](=O)[O-])NCCO,-0.955% [at 35.3 µM] (inactive)
13,Cc1ccccc1S,-1.63% [at 35.3 µM] (inactive)
14,CC[N+](CC)(CCNC(=O)C(=O)NCC[N+](CC)(CC)Cc1ccccc1Cl)Cc1ccccc1Cl,2.45% [at 35.3 µM] (inactive)
15,C=C1CCC2CC1C2(C)C (centres undefined),-8.54% (inactive)
16,CCCCCCC(C)(C)C(=O)O,3.8% (inactive)
17,Cc1ccc(C(C)(C)O)cc1,-1.41% (inactive)
18,CCCCCC#CC(=O)OC,-3.86% (inactive)
19,CCCCCCCC/C=C\CCCCCCCCO,5.93% (inactive)
